TRPV1 potentiator = human TRPV1 potentiation | Q8NER1 | TRPV1-expressing cells, Fluo-8 calcium influx, capsaicin EC20 potentiation | potentiation, % at 8.33 µM | 320,000 compounds, 0.02% hits | AID 540277; in the data active = potentiation above about 80%; inconclusive = between about 30% and that limit; also: 0% is about no effect
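Fluo-8 calcium influx in TRPV1-expressing cells, kinetic read (ex 480/em 520 nm). Compound added and read 3 min for agonist activity, followed by capsaicin at EC20 final and 2 min further read for enhancement.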
VP16 counter = counter-screen for ROR gamma inhibitors: Gal4-VP16 reporter; Potency, µM (doses to about 53.6 µM), for the others: at the top dose activity, negative = inhibition, usual class: inhibitors; 310,000 compounds, 3.5% hits; Drosophila S2 Gal4-VP16 UAS-luciferase, luminescence, 20 h;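 also: Gal4-VP16 expression switched on by copper sulfate through the metallothionein promoter; potency is read from the fitted curve at half-maximal effect; % is scaled to controls: 0 for no effect and ±100 for the full control effect; nearly all actives have a fitted effect of over 50% in size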
TRPV1 ag = activates the human vanilloid receptor TRPV1 | Q8NER1 | TRPV1-expressing cells, Fluo-8 calcium influx, agonist mode | activation, % at 8.33 µM | 320,000 compounds, 0.19% hits | AID 540275; in the data active = activation above about 80%; inconclusive = between about 30% and that limit; also: 0% is about no effect
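Fluo-8 calcium influx in TRPV1-expressing cells, kinetic read (ex 480/em 520 nm). Compound added and read 3 min for agonist activity, followed by capsaicin at EC20 final and 2 min further read for enhancement.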
uPA generation = inhibitors of cell surface uPA generation; cell surface uPA generation assay, qHTS; Potency, µM (highest dose often 38.3 µM), inactives show top-dose activity change, negative = inhibition, usual class: inhibitors; 330,000 compounds, 0.31% hits; AID 540303; active = well fitted inhibition curve with a large enough effect; inconclusive = small, poorly fitted or top-dose-only effect; inactive = no such curve, though single readings can be large or run the other way; tested in mouse RAW 264.7 cells; also: potency is read from the fitted curve at half-maximal effect; % is scaled to controls: 0 for no effect and ±100 for the full control effect; nearly all actives have a fitted effect of over 55% in size
RORg inh = ROR gamma (mouse) transcription inhibition; AID 2551; Drosophila S2 Gal4-RORgamma UAS-luciferase reporter, 20 h; P51450; 310,000 compounds, 5.4% hits; Potency, µM (doses to about 53.6 µM), without a hit: top-dose activity change, negative = inhibition, hits mostly inhibitors; also: potency is read from the fitted curve at half-maximal effect; % is scaled to controls: 0 for no effect and ±100 for the full control effect; nearly all actives have a fitted effect of over 60% in size
Target sequence (P51450 whole entry, looked up, the tested form may be a part): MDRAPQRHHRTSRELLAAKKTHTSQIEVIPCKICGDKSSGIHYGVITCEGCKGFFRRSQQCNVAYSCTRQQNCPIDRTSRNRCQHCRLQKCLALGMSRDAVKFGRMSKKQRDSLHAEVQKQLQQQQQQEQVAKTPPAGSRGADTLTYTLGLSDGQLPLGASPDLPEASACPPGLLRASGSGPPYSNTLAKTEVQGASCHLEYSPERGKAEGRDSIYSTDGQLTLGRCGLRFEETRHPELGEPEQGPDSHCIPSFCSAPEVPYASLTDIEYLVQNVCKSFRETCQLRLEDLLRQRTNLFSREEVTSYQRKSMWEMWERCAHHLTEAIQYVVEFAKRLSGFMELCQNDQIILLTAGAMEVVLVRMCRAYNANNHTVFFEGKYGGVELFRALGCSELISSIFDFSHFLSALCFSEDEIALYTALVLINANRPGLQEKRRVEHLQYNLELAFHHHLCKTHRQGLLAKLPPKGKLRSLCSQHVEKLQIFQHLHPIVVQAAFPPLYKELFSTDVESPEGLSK
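A Gal4/UAS one-hybrid system in insect cells: metallothionein-promoter Gal4–ROR gamma fusion plus Photinus luciferase reporter. Copper sulfate 700 uM final, 20 hr ambient incubation, luminescent detection after 10 min with reagent.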
Numbers without * were called inactive; ? = inconclusive; . = no result shown; ! = not confirmed by another sample; [ ] = dose if it differs, or a comment. Sampled rows, rich in hits. Any-hit rate of the full collection: about 5.8%. Unless noted, calls follow the shape of the dose curve; as a rule, active = well fitted curve in the direction sought with a large enough effect; inconclusive = small, poorly fitted or top-dose-only effect, or another doubt; inactive = no such curve, though single readings can be large; an effect the other way counts as inactive or inconclusive.

SMILES | TRPV1 potentiator | VP16 counter | TRPV1 ag | uPA generation | RORg inh
Cc1cc(C)c(C)c(Cn2c(CO)nc3ccccc32)c1C | -1 | ? | 7 | 2% | 2µM*
Oc1ccc(/C=C\c2cc(O)cc(O)c2)cc1 | . | 13µM* | . | . | 3.5µM*!
O=C(NC(=S)Nc1ccc2c(c1)OCCO2)c1ccccc1F | -3 | ? | 5 | -3% | 10µM*
COc1ccc(-c2cnnc(N/N=C/c3ccc(O)cc3)n2)cc1 | -4 | 0% | 1 | -8% | 3%
COc1ccc(NC(=O)N2CCN(c3ccc([N+](=O)[O-])cc3)CC2)cc1 | -2 | -1% | 3 | 0% | -14%
CCC1(c2ccc(O)cc2)NC(=O)NC1=O (stereo unspecified) | . | -6% | . | . | 1%
COC(=O)c1ccc(NC(=S)NCCc2ccccc2C)cc1 | -10 | 14µM* | ? | 1% | 13µM*
O=C(O)CC(c1ccc(F)cc1F)N1Cc2ccccc2C1=O (stereo unspecified) | -2 | 5% | 0 | -1% | -20%
Cc1cc(C)cc(NC(=S)NN)c1 | 2 | ? | 2 | 7% | 7.9µM*
CCC1=NN(C(=O)C(=O)Nc2ccc(Br)cc2)C(O)(C(F)(F)F)C1 (stereo unspecified) | 7 | 5µM* | -2 | -4% | 2.8µM*
COc1ccc(C2CC(O)(c3ccccc3)Oc3c(C)ccc(C)c32)cc1 (stereo unspecified) | 17 | 13µM* | 10 | ? | ?
COCC(=O)Nc1nc2n(n1)C(c1ccccc1)CC(c1ccc(OC)cc1)N2 (stereo unspecified) | -14 | 0% | 5 | . | -4%
CN1C(=O)C[C@@H](C(=O)N[C@@H](Cc2cnc[nH]2)C(=O)N2CCC[C@H]2C(N)=O)NC1=O | . | 4% | . | . | 6%
CCOc1cc(/C=N/NC(=O)N/N=C/c2ccc(O)c(OCC)c2)ccc1O | . | . | . | -10% | .
Cc1cc(C)cc(NC(=O)N2CCC(c3nc4ccccc4o3)CC2)c1 | -7 | . | ? | . | 6%[0.365 µM]
COc1ccc(CCNC(=S)NC(=O)c2ccc(Br)cc2)cc1OC | 7 | ? | 8 | 0% | 13µM*
Cc1cc(C)n(CCc2nc(-c3ccc(-c4ccccc4)cc3)cs2)n1 | 1 | 6% | -1 | -4% | -34%
CCc1ccc2oc(-c3ccc(OC)cc3)cc(=Nc3c(C)n(C)n(-c4ccccc4)c3=O)c2c1 | -2 | ? | ? | 8.9µM* | ?
COc1cccc(C(NC(C)=O)c2ccc3cccnc3c2O)c1 (stereo unspecified) | 5 | 5µM* | 0 | -14% | 2.8µM*
CC(=O)Oc1ccc(N2C(=O)C3C(C2=O)C2(C)C=CC3(C)O2)cc1 (stereo unspecified) | 1 | 4.5µM* | -2 | . | 4µM*
CCOC1=CC(=O)N(Cc2ccccc2)C1 | . | . | . | 14% | .
CCCP(=O)(CCC)CCP(=O)(c1ccccc1)c1ccccc1 | 12 | -2% | 0 | 1% | 13µM*
C/C(=N\NC(=O)c1cccnc1)c1c(O)cc(C)oc1=O | -2 | 2% | 0 | -1% | -44%
COc1ccc2c(=O)c(-c3nc(C)cs3)coc2c1 | -9 | 2.2µM* | 11 | -8% | 1.3µM*
OCCNc1nc(-c2ccccc2)c2ccccc2n1 | 6 | 1% | 2 | -15% | 31%
SMILES | TRPV1 potentiator | VP16 counter | TRPV1 ag | uPA generation | RORg inh
COc1cc(SC#N)ccc1N=Cc1c(C)[nH]n(-c2ccc(C)c(C)c2)c1=O | 1 | 4.5µM* | 4 | ? | 4.5µM*
CC(C)N1CC(O)=C(c2nc3ccccc3[nH]2)C1=N | 1 | -6% | -1 | -18% | -18%
O=C(NNS(=O)(=O)c1ccc2ccccc2c1)c1cc(-c2ccccn2)nc2ccccc12 | 30 | 7.9µM* | 11 | 0% | 8%
O=C(NCCc1ccccn1)C(F)(F)C(F)(F)C(F)(F)C(F)(F)C(F)(F)C(F)F | 11 | ? | -5 | 3% | 40%
Cc1ccc(C(C)NC(=S)NC2CCCCC2)cc1C (stereo unspecified) | -5 | 4µM* | ? | . | 2.5µM*
CCCn1c(N2CCN(C(=O)Nc3ccc(Cl)cc3)CC2)nc2ccccc21 | 3 | -8% | 81* | . | 15%
Cc1ccccc1NC(=O)CCCSc1nc2ccccc2s1 | -1 | 2.5µM* | ? | 20% | 13µM*
CC1=CN2C(=N)/C(=C/c3cn(CCCOc4ccccc4C)c4ccccc34)C(=O)N=C2S1 | 6 | ? | 11 | 1% | ?
C#CCOCCOCCOCCNc1nc(N2CCN(C(=O)[C@H](C)n3cc(CCC(=O)O)nn3)CC2)nc(N2CCN(C(=O)[C@H](Cc3ccc(O)cc3)n3cc(CCO)nn3)CC2)n1 | . | . | . | 14% | .
COc1ccc(C/C(C)=N/NC(=O)c2ccc(C)cc2C)cc1 | 0 | -4% | 4 | 0% | -41%
COc1ncnc2c1sc1nc(-c3ccccc3)c3c(c12)CCCC3 | 2 | -8% | -3 | 12% | 2%
Cc1nnc(NC(=O)CCS(=O)(=O)c2ccccc2)s1 | 1 | 29% | -5 | -8% | -36%
CCOc1cc(/C=C2/C(=N)N3C=CSC3=NC2=O)ccc1OCCCOc1ccccc1C | -6 | ? | 2 | -4% | -71%
CC1(CC(=O)N/N=C/c2cc(Br)c(O)cc2O)OCCO1 | 4 | -15% | 0 | -29% | 10µM*
O=c1ccsc2ccccc12 | . | . | . | -2% | .
Cc1ccc(-c2csc(NC(=S)NC(=O)c3cccs3)n2)cc1 | -16 | 0% | 2 | -3% | 2µM*
COC(=O)c1ccccc1NC(=S)NC(=O)COc1ccc(C(C)C)cc1 | -15 | ? | -18 | 2% | 11µM*
CCOC(=O)C1CCN(Cc2ccc(O)c3ncccc23)CC1 | -49 | 5µM* | -1 | -9% | 2.8µM*
Cc1ccsc1C(=O)N/N=C/C=C/c1ccccc1[N+](=O)[O-] | -18 | 5.6µM* | ? | 3% | 5.6µM*
Cc1nnc(N/N=C/c2cc(C)n(-c3ccc(F)cc3)c2C)n1N | 5 | ? | 0 | -18% | 11µM*
Cc1cccc(OCC(=O)NCCCNC(=O)c2ccco2)c1 | 5 | 2% | 0 | 0% | -23%
CCOC(=O)/C(=C\c1ccc(Cl)cc1)c1nc2sc(C)c(C)c2c(=O)[nH]1 | 14 | 11µM* | -1 | -18% | ?
Cc1[nH]n(-c2ccccc2)c(=O)c1/C=C1\C=NN=C1c1ccccc1 | 12 | ? | -4 | 9% | 11µM*
Cc1ccc(/C=C/C(=O)O)cc1S(=O)(=O)NCc1ccco1 | 6 | -6% | -3 | 1% | -24%
CNC(=S)N1N=C(c2ccc(C)cc2)CC1c1cc(OC)ccc1OC (stereo unspecified) | -1 | -22% | -3 | -6% | 13µM*
COc1ccc(S(=O)(=O)Nc2cccc(-c3ccc4nncn4n3)c2)cc1F | 14 | 2% | -1 | 2.8µM* | 31%
C=CCn1c(C2CCCCC2)n[nH]c1=S | -4 | ? | 0 | -5% | 4µM*
CC(C)(C)C(=O)NC1CC2CCCC(C1)N2C(=O)Nc1ccc(Cl)cc1 (stereo unspecified) | -9 | -12% | -2 | -1% | -11%
Cc1ccc(NC(=S)Nc2ccc(C(C)C)cc2)cc1S(=O)(=O)N1CCCCCC1 | -2 | 4.5µM* | 3 | 4% | 3.2µM*
Cc1ccc(N(C(=O)c2csnn2)C(C(=O)NC2CCCCC2)c2cccnc2)cc1 (stereo unspecified) | 3 | 2% | 2 | 0% | 19%
